From PubChem BioAssay
Kir21 inh: blocks the mouse Kir2.1 inward-rectifier potassium channel. P35561. B-score at 10 µM. actives 0.85% (n = 310,000). HEK293-Kir2.1, FluxOR thallium flux fluorescence; stronger effect = lower value;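 active means fluorescence ratio B-score at or below minus 3 SD of library scores, with starting-brightness B-score within 2 SD, cut at about -4.2 in these data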;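 further: channel flux triggered by added potassium and thallium sulfate stimulus; B-score of peak minus minimum fluorescence over baseline after thallium stimulus; more negative B-score means stronger Kir2.1 block with less thallium influx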
TMEM16A act: activators or potentiators of mouse TMEM16A chloride channel; HEK293 TMEM16A/YFP-H148Q/I152L, iodide quench fluorescence; stronger effect = lower value; B-score at 10 µM; Q8BHY3; actives 0.3% (n = 340,000); AID 623877;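 active means fluorescence-ratio B-score plate-corrected deviation score at least 3 library SD below zero, with starting fluorescence score within 5 deviations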;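 further: channel opened by trigger with iodide after compound preincubation; score built on the fluorescence ratio of max minus min over baseline; more negative score means more quench and so TMEM16A activation or potentiation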
Rce1 inhib: inhibitors of yeast Ras-converting enzyme; Q03530; actives 0.27% (n = 290,000); calls only; yeast membranes, quenched prenylated peptide cleavage fluorescence;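 active means fall in fluorescence gain of 50% or more versus controls, with final raw signal at or below 3038400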;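 further: plate controls were neutral control wells for no effect and wells lacking membranes for full effect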
ANO1 block: blocks the mouse calcium-activated chloride channel TMEM16A | Q8BHY3 | HEK293 TMEM16A/YFP iodide influx fluorescence, ionomycin | normalized B-score (activity score, 25-100; higher = stronger inhibition) at 10 µM | actives 1.2% (n = 310,000);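 active means ratio plate-corrected score three or more library SD toward inhibition, starting fluorescence score within five deviations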;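 further: score derived from kinetic fluorescence span divided by baseline fluorescence per well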
CHT allo act: allosterically activates the human high affinity choline transporter | B-score at 10 µM | CHT-expressing cells, membrane potential dye, choline EC20; stronger effect = higher value; LV-AA mutant CHT in HEK293 cells | AID 488977 | Q9GZV3 | actives 0.49% (n = 310,000);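 active means initial fluorescence not abnormally high and integrated response B-score, plate-corrected, over 3 SD above library mean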
CHT block: human CHT choline transport inhibition | Q9GZV3 | B-score at 10 µM | CHT-expressing cells, membrane potential dye, choline response; stronger effect = lower value | actives 0.86% (n = 310,000);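 active means B-score over 3 SD under the library average, and starting fluorescence ratio not unusually high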;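 further: choline stimulus applied at its EC90 after an EC20 pre-addition; B-score computed on integrated fluorescence ratio after choline addition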
Active calls of the source: *. This is a sample that favours compounds with a hit; in the whole collection about 3.2% have one here.

For Cc1onc(-c2ccccc2)c1C(=O)Nc1ccc2c(c1)OCCO2 the results were Kir21 inh 0.93, TMEM16A act inactive, Rce1 inhib inactive, ANO1 block inactive, CHT allo act inactive and CHT block inactive.
Screening Cc1ccc2nc3sc(C(=O)Nc4ccc(N5CCOCC5)cc4)c(N)c3cc2c1 returned Kir21 inh 0.17 and Rce1 inhib inactive.
`Cc1ccccc1CN1CCNC(=O)C1CC(=O)NCCN1CCCCC1=O` (stereo not drawn) gave Kir21 inh -1.1, TMEM16A act inactive, Rce1 inhib inactive, ANO1 block inactive, CHT allo act inactive and CHT block inactive.
Screening CC(Oc1ccc2c3c(c(=O)oc2c1)CCCC3)C(=O)NC1CC(C)(C)NC(C)(C)C1 (stereo not drawn) returned Kir21 inh 0.6, TMEM16A act inactive, Rce1 inhib active, ANO1 block inactive, CHT allo act inactive and CHT block inactive.
For CCN(CC(=O)NCc1cccs1)C(=O)c1ccc(NS(=O)(=O)c2cccc([N+](=O)[O-])c2)cc1 the results were Kir21 inh -0.06, TMEM16A act inactive, Rce1 inhib inactive, ANO1 block inactive, CHT allo act inactive and CHT block inactive.
Screening COc1ccc(Cn2nnnc2C(C(C)C)N(Cc2ccco2)Cc2cccs2)cc1 (stereo not drawn) returned Kir21 inh -1.1, TMEM16A act inactive, Rce1 inhib inactive, ANO1 block inactive, CHT allo act inactive and CHT block inactive.
For CC[C@H](C)Cc1cn([C@@H](CCCN=C(N)N)C(=O)NCCCCCCCCCCC(=O)N2CCNCC2)nn1 the results were TMEM16A act inactive, Rce1 inhib inactive, ANO1 block inactive, CHT allo act inactive and CHT block inactive.
Screening Cc1ccc(-c2noc(CSc3nnc(-c4ccncc4)n3-c3ccc(C)cc3)n2)cc1 returned Kir21 inh -0.02, TMEM16A act inactive, Rce1 inhib inactive, ANO1 block inactive, CHT allo act inactive and CHT block inactive.
For Nc1nc(-c2ccc(Cl)cc2)nc(-c2ccc(Cl)cc2)n1 the results were Kir21 inh -0.28, TMEM16A act inactive, Rce1 inhib inactive, ANO1 block inactive, CHT allo act inactive and CHT block inactive.
For Cc1c(C(C)C)c(=O)n(-c2ccc(S(=O)(=O)NCc3ccccc3)cc2)n1C the results were Kir21 inh -0.06, TMEM16A act inactive, Rce1 inhib inactive, ANO1 block 25*, CHT allo act inactive and CHT block inactive.
`COc1ccc(CCNC(=O)CSc2nn(-c3ccccc3)c(=S)s2)cc1OC` gave Kir21 inh -6.6*, TMEM16A act inactive, Rce1 inhib inactive, ANO1 block inactive, CHT allo act inactive and CHT block inactive.
`O=C(Nc1ccc(Cl)cc1)Nc1cccc2nsnc12` gave Kir21 inh 1.2, TMEM16A act inactive, Rce1 inhib inactive, ANO1 block inactive, CHT allo act inactive and CHT block inactive.
Screening CCOc1ccc(S(=O)(=O)Nc2ccc(F)cc2)c(C)c1C returned Kir21 inh 0.16, TMEM16A act inactive, Rce1 inhib inactive, ANO1 block 25*, CHT allo act inactive and CHT block inactive.
Screening Cc1cc(C(=O)CSc2nnnn2C)c(C)n1-c1ccc2c(c1)OCCO2 returned Kir21 inh -0.06, TMEM16A act inactive, Rce1 inhib inactive, ANO1 block inactive, CHT allo act inactive and CHT block inactive.
Clc1cccc(CN2CCC(Cc3ccccc3)CC2)c1 was read as Kir21 inh -7.2*, TMEM16A act inactive, Rce1 inhib inactive, ANO1 block inactive, CHT allo act inactive and CHT block inactive.
`Cc1oc(-c2ccc(Cl)cc2)nc1CN1CCCC(C(=O)N2CCOCC2)C1` (stereo not drawn) gave Kir21 inh 1.3, TMEM16A act inactive, Rce1 inhib inactive, ANO1 block inactive, CHT allo act inactive and CHT block inactive.
For Oc1c(C=Nc2ccccc2Cl)[nH]c2ccccc12 the results were Kir21 inh -4.3, TMEM16A act -8.7*, Rce1 inhib inactive, ANO1 block inactive, CHT allo act inactive and CHT block inactive.
CCCCCOC(=O)c1ccccc1C(=O)O was read as Kir21 inh 0.58, TMEM16A act inactive, Rce1 inhib inactive, ANO1 block inactive, CHT allo act inactive and CHT block inactive.
CCOc1ccc(N2C(=O)C3=C(C(c4ccc(Cl)cc4)=NCCN3)C2c2cccnc2)cc1 (stereo not drawn) was read as Kir21 inh 0.22, TMEM16A act inactive, Rce1 inhib inactive, ANO1 block inactive, CHT allo act inactive and CHT block inactive.
For Cc1ccc(Nc2nc(-c3ccc(S(=O)(=O)N4CCOCC4)cc3)cs2)cc1Cl the results were Kir21 inh 0, TMEM16A act inactive, Rce1 inhib active, ANO1 block inactive, CHT allo act inactive and CHT block inactive.
Screening CC[C@H](C)[C@@H](C(=O)NCCCCCCCCCCC(=O)N1CCN(C(=O)OC(C)(C)C)CC1)n1cc(CCCCCNC(=O)OC(C)(C)C)nn1 returned TMEM16A act inactive, ANO1 block 25*, CHT allo act inactive and CHT block inactive.
For Cc1ccc(NS(=O)(=O)c2cc([N+](=O)[O-])ccc2NNC(=S)Nc2cccc(Cl)c2)c(C)c1 the results were Kir21 inh -2.5, TMEM16A act inactive, Rce1 inhib inactive, ANO1 block 100*, CHT allo act inactive and CHT block inactive.
Screening COc1ccc(CN2CCC(C(=O)Nc3ccc(Oc4cccnc4)cc3)CC2)cc1 returned Kir21 inh -5.4*, TMEM16A act inactive, Rce1 inhib inactive, ANO1 block inactive, CHT allo act inactive and CHT block inactive.
For CC12CCC(=O)N1C(C(=O)Nc1cc(Cl)ccc1N1CCCC1)CS2 (stereo not drawn) the results were TMEM16A act inactive.
For CCOC(=O)C1=C(COC(=O)COc2ccccc2C#N)NC(=O)NC1C (stereo not drawn) the results were Kir21 inh 0.68, TMEM16A act inactive, Rce1 inhib inactive, ANO1 block inactive, CHT allo act inactive and CHT block inactive.
Screening O=C(OCC(=O)N1CCc2ccccc21)c1ccc([N+](=O)[O-])o1 returned TMEM16A act inactive.
Screening CC(C)=C(NC(=O)c1ccccc1)C(=O)Nc1ccc(C(=O)O)cc1 returned Kir21 inh 0.02, TMEM16A act inactive, Rce1 inhib inactive, ANO1 block inactive, CHT allo act inactive and CHT block inactive.
Screening COc1cccc(C(C(=O)NC2CCCC2)N(CC2CCCO2)C(=O)Cc2cccs2)c1 (stereo not drawn) returned Kir21 inh -1.1, TMEM16A act inactive, Rce1 inhib inactive, ANO1 block inactive, CHT allo act inactive and CHT block inactive.
`CCOC(=O)C1=C(COC(=O)C(CC)c2ccccc2)NC(=O)NC1C` (stereo not drawn) gave TMEM16A act inactive.
